Assay outcomes deposited in PubChem BioAssay by National Center for Advancing Translational Sciences (NCATS).
Sampled rows, rich in hits. Any-hit rate of the full collection: about 9.3%.
ELG1 genotox: genotoxicity induction in ELG1-luciferase HEK293T cells; HEK293T ELG1-luciferase reporter, luminescence, 16 h; Potency, µM (series often up to 46 µM), most hits filed as activators; hit rate 1.3% among 330,000; note: nearly all actives have a fitted effect of over 60% in size
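After overnight (16 hr) compound treatment at 37 °C, ELG1-luciferase HEK293T cells were lysed with ONE-Glo; luminescence quantified 30 min later at room temperature.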
Rab9 prom act: activators of Rab9 promoter | Huh7 Rab9 promoter-luciferase reporter, luminescence, 24 h | Potency, µM (titrated, usually from 9.22 µM), hits mostly activators | hit rate 2.8% among 320,000; note: nearly all actives have a fitted effect of over 60% in size
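Steps: seed 1500 Huh7 Rab9-luc cells per well, rest 2 h at 37 °C; add compound in DMSO; incubate 24 h; add luciferase reagent, 10 min ambient; read luminescence.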
NPC1 prom act: activators of NPC1 promoter. Huh7 NPC1 promoter luciferase reporter, 24 h. Potency, µM (series often up to 9.22 µM), hits mostly activators. hit rate 2.4% among 320,000. AID 485313; note: nearly all actives have a fitted effect of over 60% in size
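In 1536-well qHTS, Huh7 cells harboring an NPC1 promoter–luciferase construct received compound for 24 h; activation was quantified by luminescence following luciferase reagent addition.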
SMN2 splice enh: increases expression of the SMN2 splice variant; hit rate 2.8% among 210,000; HEK293 SMN2-luciferase splicing reporter, luminescence, 30-36 h; Potency, µM (doses to about 46.1 µM), hits mostly activators; note: nearly all actives have a fitted effect of over 55% in size
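qHTS luciferase splicing reporter: luminescence rises when SMN2 exon 7 is included in transfected HEK293 cells. Compound exposure lasted 30-36 h at 37C, with 4.5 mM final sodium butyrate as control, followed by a ONE-Glo read.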
ELG1 DNA repair: blocks ELG1-dependent DNA repair in HEK293T cells; HEK293T ELG1-luciferase reporter, luminescence, 16 h; DNA damage induced by 5-fluorouridine; Potency, µM (highest dose often 46.1 µM), hits mostly inhibitors; hit rate 2.3% among 330,000; note: nearly all actives have a fitted effect of over 55% in size
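Cells (2,000 per well) received 5-fluorouridine plus test compound or DMSO and were incubated 16 hr at 37 °C, 5% CO2. Luciferase activity was read by luminescence 30 min after ONE-Glo addition; signal suppression marked inhibition of damage-induced ELG1 function.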
FLuc modulator: inhibits or activates purified firefly luciferase, miR-21 counter-screen; P08659; purified FLuc, Km substrates, luminescence inhibition; Potency, µM (titrated, usually from 57.5 µM), most hits filed as inhibitors; hit rate 6.9% among 360,000; note: nearly all actives have a fitted effect of over 55% in size
Target sequence (P08659 whole entry, looked up): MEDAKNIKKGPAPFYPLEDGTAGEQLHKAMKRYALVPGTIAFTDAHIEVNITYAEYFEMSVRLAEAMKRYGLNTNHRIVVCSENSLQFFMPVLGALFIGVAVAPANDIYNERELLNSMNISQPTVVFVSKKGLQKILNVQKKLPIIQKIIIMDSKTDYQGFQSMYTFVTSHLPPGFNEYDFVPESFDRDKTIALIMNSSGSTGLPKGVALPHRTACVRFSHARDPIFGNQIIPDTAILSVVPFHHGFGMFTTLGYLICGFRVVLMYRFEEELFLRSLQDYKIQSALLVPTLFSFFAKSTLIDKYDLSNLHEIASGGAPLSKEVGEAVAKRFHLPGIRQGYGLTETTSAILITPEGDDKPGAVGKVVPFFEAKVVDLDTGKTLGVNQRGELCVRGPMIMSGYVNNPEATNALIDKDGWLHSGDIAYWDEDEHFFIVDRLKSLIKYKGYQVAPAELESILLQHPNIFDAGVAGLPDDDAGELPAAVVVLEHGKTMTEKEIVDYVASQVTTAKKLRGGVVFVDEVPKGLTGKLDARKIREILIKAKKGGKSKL
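Biochemical qHTS of compounds, final roughly 60 µM downward over six points, against 10 nM purified firefly luciferase using Km concentrations of substrates (10 uM D-luciferin, 10 uM ATP) in Tris acetate pH 7.5 buffer; luminescence output.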
A number is an active result; n = inactive; u = inconclusive; x = no result given; [ ] = dose if it differs, or a comment. Calls come from the whole dose curve; as a rule, active = well fitted curve in the direction sought with a large enough effect; inconclusive = small, poorly fitted or top-dose-only effect, or another doubt; inactive = no such curve, though single readings can be large; an effect the other way counts as inactive or inconclusive.

SMILES	ELG1 genotox	Rab9 prom act	NPC1 prom act	SMN2 splice enh	ELG1 DNA repair	FLuc modulator
Cc1cc(N2CCC(C)CC2)n2ncc(-c3ccccc3)c2n1	0.41µM	0.32µM	0.35µM	n	u	0.76µM
Cc1ccc(C(=O)NC2CCN(C(=O)Nc3ccccc3)CC2)cc1	n	n	n	x	n	n
CCc1nc2ccc(C(=O)Nc3cccc(C(C)=O)c3)cc2nc1CC	n	n	n	x	18µM	u
COc1ccc(-n2c(=O)c3sc4ccccc4c3n(CC(=O)N3CCCC3)c2=O)cc1	x	x	x	n	x	n
Cc1nnc(SCC(=O)Nc2ccccc2NC(=O)CSc2nnc(C)s2)s1	x	x	x	n	x	n
CC(C)(C)c1ccc(C(=O)Nc2cccc(C(=O)N3CCOCC3)c2)cc1	u	0.89µM	1.3µM	x	u	0.54µM
CCOC(=O)Cn1cncc1-c1ccc([N+](=O)[O-])cc1	n	u	n	u	u	24µM
COc1cc(C)ccc1OCc1cc(C(=O)NCc2ccncc2)no1	18.3µM	2µM	2.82µM	x	u	12µM
CCN(Cc1cc2ccc(C)cc2[nH]c1=O)C(=O)c1ccncc1	n	n	n	n	10µM	n
Cc1cn2c(=O)cc(COC(=O)c3cccc(NC(=O)c4ccc(C(C)(C)C)cc4)c3)nc2s1	x	x	x	x	x	0.757µM
O=C1C=C(c2cccc(Br)c2)C[C@@H](c2ccc(Cl)cc2)C1	n	x	x	x	n	x
COc1cccc(NC(=O)COC(=O)c2ccco2)c1	n	n	n	n	n	u
O=C1N/C(=C/c2ccc(N3CCOCC3)o2)C(=O)N1c1cccc(Cl)c1	n	u	n	n	u	21.3µM
O=c1c2[nH]c3ccc(F)cc3c2ncn1C1CCCCC1	n	3.98µM	u	n	u	n
O=C(Nc1ccon1)c1csc2c1CCCC2	n	n	n	n	n	u
COC(=O)c1sc(NC(=O)c2ccc(Cn3cc(Cl)cn3)o2)c(C#N)c1C	n	n	n	n	u	21µM
CCCC(=O)Nc1cccc(-c2cn3cccnc3n2)c1	n	n	n	n	u	n
COc1ccc(Cl)cc1NC(=O)CCN1C(=O)c2ccccc2Sc2ncccc21	x	x	x	x	x	n
O=C(Cn1nnc(-c2cccs2)n1)OC1CCCCC1	n	n	n	n	n	13.5µM
CCCCn1c(SCC(=O)Nc2nnc(C)s2)nc2c1c(=O)n(C)c(=O)n2C	n	n	n	n	n	n
CC1CCN(C(=O)COC(=O)c2ccc(N3CCCC3=O)cc2)CC1	n	n	n	x	n	n
CCOc1ccc(C(CC(=O)O)NC(=O)COc2ccccc2OC)cc1OC (configuration not stated)	n	n	n	22µM	n	n
Cc1noc(C)c1C(=O)N1CCC2(CCCN(c3ncccn3)C2)CC1	x	x	x	n	x	x
CCCS(=O)(=O)N1CCC(C(=O)Oc2ccc(OC)cc2)CC1	n	n	n	x	n	n
Cc1cc(NC(=O)c2ccc(NC(=O)C3CCCO3)cc2)ccc1Br (configuration not stated)	u	u	u	x	n	u
SMILES	ELG1 genotox	Rab9 prom act	NPC1 prom act	SMN2 splice enh	ELG1 DNA repair	FLuc modulator
COc1ccc(NC(=O)CCc2c(C)nn(-c3ccc(N4CCCCC4)nn3)c2C)cc1Cl	x	x	x	x	x	2.13µM
O=C(C[n+]1ccccc1)N/N=C/c1cc(Br)ccc1O	n	n	n	x	n	n
COc1ccc(C(C(=O)NC2CCCCC2)N(Cc2ccco2)C(=O)c2snc(C(N)=O)c2N)cc1 (configuration not stated)	n	n	n	x	u	n
CCc1nnnn1-c1ccc([N+](=O)[O-])cc1C	n	n	n	n	n	n
COc1ccc(-c2noc(CSc3nc4ccccc4[nH]3)n2)cc1OC	x	x	x	n	x	n
CCOc1ccccc1C1N=C(c2ccc(OC)cc2)CC(c2ccccc2O)N1 (configuration not stated)	u	u	u	x	u	19µM
C=CCN1C(=O)C(Cc2ccc(F)cc2)S/C1=N/N=C/c1cccs1 (configuration not stated)	n	n	n	n	n	n
Cc1cc(OCc2cccc(S(=O)(=O)N3CCOCC3)c2)ccc1Cl	n	n	n	x	n	n
